The supplement of paper PMC12494721
Counter-ions that a name gives are not always drawn.

The compounds below were run on Clostridium sporogenes DSM 1664 (assay: fold change of Tryptamine concentration vs plate DMSO controls (fold change (ratio)); higher = more amine produced, active = hit call of the paper (significant change in both replicates, either direction)). Details: incubation time: 27 h, anaerobic, 37 °C;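 for the amine columns active = adjusted P below 0.05 in both replicates with a change the same way and a mean fold change under 0.8 or over 1.25; inactive = the rest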.
Summary of the method: (§1)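 In 80 µL wells, cultures of four gut bacterial strains in mGAM started at OD 0.1 before a 1:1 dilution and grew anaerobically at 37 °C for 27 h. Compounds were added to 20 µM final, except sweeteners at 50 µM final. After extraction of whole cultures with cold acetonitrile/methanol plus 0.1% formic acid and centrifugation, amines were measured by LC–triple-quadrupole MS in dynamic MRM mode against external calibration curves, with within-batch drift correction. Values give fold change over DMSO controls on the same plate, averaged across 2 biological replicates.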

Fold change of Tryptamine concentration, inactive:
CC(C)[C@H]1CC[C@H](C(=O)N[C@H](Cc2ccccc2)C(=O)O)CC1 [Nateglinide] (20 µM) 0.94
O=C1OC(c2ccc(O)cc2)(c2ccc(O)cc2)c2ccccc21 [Phenolphthalein] (20 µM) 0.974
COc1cc2c(cc1OC)C(=O)C(CC1CCN(Cc3ccccc3)CC1)C2 (stereo not given) [Donepezil hydrochloride] (20 µM) 0.947
CC1=C(CC(=O)O)c2cc(F)ccc2/C1=C\c1ccc([S+](C)[O-])cc1 (stereo not given) [Sulindac] (20 µM) 1.04
Cc1cn([C@H]2C=C[C@@H](CO)O2)c(=O)[nH]c1=O [Stavudine] (20 µM) 0.97
C[C@]12CCC(=O)C=C1CC[C@@H]1[C@@H]2C(=O)C[C@@]2(C)[C@H]1CC[C@]2(O)C(=O)CO [Cortisone] (20 µM) 0.974
C/C(O)=C(\C#N)C(=O)Nc1ccc(C(F)(F)F)cc1 [Teriflunomide] (20 µM) 0.946
C[N+](C)(C)CCCCCC[N+](C)(C)C [Hexamethonium dibromide dihydrate] (20 µM) 1.02
COC(=O)CCc1ccc(OCC(O)CNC(C)C)cc1 (stereo not given) [Esmolol hydrochloride] (20 µM) 0.972
O=C(O)Cc1ccccc1Oc1ccc(Cl)cc1Cl [Fenclofenac] (20 µM) 0.984

The compounds below were run on Ruminococcus gnavus DSM 108212 in the same assay as above. Details: incubation time: 27 h, anaerobic, 37 °C.
Summary of the method: as §1

Fold change of Tryptamine concentration, inactive:
CCc1nc(N)nc(N)c1-c1ccc(Cl)cc1 [Pyrimethamine] (20 µM) 0.912
CC(=O)Oc1cccc2c1C(=O)c1c(OC(C)=O)cc(C(=O)O)cc1C2=O [Diacerein] (20 µM) 0.905
CC(C)(CO)[C@@H](O)C(=O)NCCCO [(D)-Panthenol] (20 µM) 0.956
CCc1cc(Cl)c(OC)c(C(=O)NC[C@@H]2CCCN2CC)c1O [(S,-) Eticlopride hydrochloride] (20 µM) 0.88
O=C1c2cccc(O)c2C(=O)c2c(O)cccc21 [Danthron] (20 µM) 1
CN(C)CCC(c1ccc(Br)cc1)c1ccccn1 (stereo not given) [Brompheniramine maleate] (20 µM) 1.1
NC[C@H]1O[C@H](O[C@H]2[C@H](O[C@@H]3O[C@H](CO)[C@@H](O)[C@H]3O)[C@@H](O)[C@H](N)C[C@@H]2N)[C@H](N)[C@@H](O)[C@@H]1O [Ribostamycin sulfate salt] (20 µM) 0.996
NS(=O)(=O)c1cc2c(cc1Cl)N=CNS2(=O)=O [Chlorothiazide] (20 µM) 0.998
O=C1NCN(c2ccccc2)C12CCN(CCCC(c1ccc(F)cc1)c1ccc(F)cc1)CC2 [Fluspirilene] (20 µM) 0.814
C[C@H](CCC(=O)O)[C@H]1CC[C@H]2[C@@H]3C(=O)C[C@@H]4CC(=O)CC[C@]4(C)[C@H]3CC(=O)[C@]12C [Dehydrocholic acid] (20 µM) 0.987
CCn1cc(C(=O)O)c(=O)c2ccc(C)nc21 [Nalidixic acid sodium salt] (20 µM) 1.02
NCCc1ccc(O)c(O)c1 [Dopamine hydrochloride] (20 µM) 1.03
Cc1c(-c2ccccc2)oc2c(C(=O)OCCN3CCCCC3)cccc2c1=O [Flavoxate hydrochloride] (20 µM) 1.03
CN(C)C(=N)NC(=N)N [Metformin hydrochloride] (20 µM) 1.06
N=C(N=C(N)N)N1CCOCC1 [Moroxidine hydrochloride] (20 µM) 1.18
CCOCC(O)COc1ccc(NC(=O)CC[S+](C)C)cc1 (stereo not given) [Suplatast Tosylate] (20 µM) 0.978
CCN1CCN(c2cc3c(cc2F)c(=O)c(C(=O)O)cn3C2CC2)CC1 [Enrofloxacin] (20 µM) 0.982

Fold change of Tryptamine concentration, active:
CCc1oc2ccccc2c1C(=O)c1cc(Br)c(O)c(Br)c1 [Benzbromarone] (20 µM) 0.722
COc1cc(C(=O)NS(=O)(=O)c2ccccc2C)ccc1Cc1cn(C)c2ccc(NC(=O)OC3CCCC3)cc12 [Zafirlukast] (20 µM) 0.582
Oc1c(I)cc(Cl)c2cccnc12 [Clioquinol] (20 µM) 0.628
